What was measured:
Assay in all cases: PBM binding z-score (relative to random genomic background probes); higher = stronger binding; sequences stand for … in GC…GCGATTGACAGCGTAGAATGAAGG
[1] = system: FXR:RXRa (NR concentration 270 nM, RXRa partner concentration 90 nM)
Outline: (§1)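 Antibodies against each partner of ligand-free nuclear receptor dimers (one per run) detected binding on custom Agilent 4×180K protein-binding microarrays after 1 h incubation. The double-stranded probes had 34-nt variable regions carrying direct-repeat seeds, single-nucleotide variants, half-site ablations and random human genomic background sequences. Binding z-scores, from regression-normalized fluorescence, use the random background probes as reference.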

[2] = system: LXRa:RXRa (NR concentration 270 nM, RXRa partner concentration 90 nM)
Outline: as §1

[3] = system: LXRa homodimer (NR concentration 270 nM)
Outline: as §1

[4] = system: LXRb:RXRa (NR concentration 270 nM, RXRa partner concentration 90 nM)
Outline: as §1

[5] = system: LXRb homodimer (NR concentration 270 nM)
Outline: as §1

[6] = system: PPARa:RXRa (NR concentration 270 nM, RXRa partner concentration 90 nM)
Outline: as §1

[7] = system: PPARg:RXRa (NR concentration 180 nM, RXRa partner concentration 90 nM)
Outline: as §1

[8] = system: PPARg:RXRa 270nM:90nM, anti-RXR (NR concentration 270 nM, RXRa partner concentration 90 nM)
Outline: as §1

[9] = system: PPARg:RXRa 30nM:10nM, anti-RXR (NR concentration 30 nM, RXRa partner concentration 10 nM)
Outline: as §1

[10] = system: PPARg:RXRa 90nM:30nM, anti-RXR (NR concentration 90 nM, RXRa partner concentration 30 nM)
Outline: as §1

[11] = system: PPARg:RXRa DBDmut IVT, anti-RXR (DBD mutation: RXRa K156A/R161A, NR concentration 270 nM, RXRa partner concentration 90 nM)
Outline: as §1

[12] = system: PPARg:RXRa IVT, anti-PPARg (NR concentration 270 nM, RXRa partner concentration 90 nM)
Outline: as §1

[13] = system: PPARg DBDmut:RXRa IVT, anti-PPARg (DBD mutation: PPARg1 K132A/R137A, NR concentration 270 nM, RXRa partner concentration 90 nM)
Outline: as §1

[14] = system: PPARg DBDmut IVT, anti-PPARg (DBD mutation: PPARg1 K132A/R137A, NR concentration 270 nM)
Outline: as §1

[15] = system: PPARg homodimer (NR concentration 180 nM)
Outline: as §1

[16] = system: PXR:RXRa (NR concentration 270 nM, RXRa partner concentration 90 nM)
Outline: as §1

[17] = system: PXR homodimer (NR concentration 270 nM)
Outline: as §1

[18] = system: RARa:RXR (NR concentration 270 nM, RXRa partner concentration 90 nM)
Outline: as §1

[19] = system: RARa homodimer (NR concentration 270 nM)
Outline: as §1

[20] = system: RARb:RXRa (NR concentration 270 nM, RXRa partner concentration 90 nM)
Outline: as §1

Sequence	PBM binding z-score [1]	PBM binding z-score [2]	PBM binding z-score [3]	PBM binding z-score [4]	PBM binding z-score [5]	PBM binding z-score [6]	PBM binding z-score [7]	PBM binding z-score [8]	PBM binding z-score [9]	PBM binding z-score [10]	PBM binding z-score [11]	PBM binding z-score [12]	PBM binding z-score [13]	PBM binding z-score [14]	PBM binding z-score [15]	PBM binding z-score [16]	PBM binding z-score [17]	PBM binding z-score [18]	PBM binding z-score [19]	PBM binding z-score [20]
GATACAGGGTCAGCTAGAGGCCAGAGTCTGGAAA	4.63	2.79	-0.316	2.18	-0.91	4.47	3.57	3.41	0.796	2.27	1.42	2.41	-0.329	-0.829	2.68	3.16	-0.43	4.74	0.22	4.16
AGAACGAGGGCACGCGGAGTTGATAGCAGAGTAG	0.925	0.696	-0.442	0.259	-1.01	2.58	2.36	1.91	0.448	1.26	4.28	4.01	0.563	-0.521	0.0413	1.45	-0.14	1.12	-0.653	2.64
CCAGACAGGTGAGATGGTAACTCAGCCTCGATTA	-0.218	-0.133	0.219	-0.0689	-0.491	0.132	0.33	0.151	-0.316	-0.00959	0.95	0.00345	-0.391	-0.721	0.16	-0.343	0.189	-0.347	0.738	0.229
ACTATTAGTTGAGACGAGGGCAACCGTTAGGTTG	0.584	0.15	0.0603	-0.161	0.0285	0.115	0.198	-0.206	-0.415	-0.374	0.0606	0.467	0.0213	0.173	0.552	1.36	0.226	0.588	-0.132	1.1
TCTCGGAGGACACGTAGGTCAGAGCTTTCCAGAG	0.6	0.395	-0.0787	0.22	-0.976	1.09	0.109	1.13	2.08	1.61	1.13	0.761	-0.418	-1.11	0.0512	0.765	-0.00599	0.992	-0.463	2.54
TCTGCTAGTTCAGTTGGTCAGCTAACGAGCTGCC	-0.661	-0.0879	-0.708	-0.52	0.193	0.1	-1.03	0.545	1.27	0.794	0.762	0.394	-0.505	-0.636	-1.77	-0.0751	-0.641	-0.244	-1.61	0.778
TCATATAGGTAATACAGGTGAAAGACGGCATCTA	1.16	1.28	0.842	0.947	0.0154	1.94	1.92	2.73	4.26	3.41	4.17	3.37	1.39	1.69	1.42	0.845	0.764	1.34	1.85	0.786
GCATATAGGTAATACAAGCTGAAAGTCCGATTGT	-0.216	-0.314	-0.237	-0.399	-0.434	0.493	0.856	0.592	0.14	0.385	3.93	2.4	0.865	0.595	0.219	-0.13	-0.000493	0.243	0.388	-0.475
GCTAGTTGGTCAGTATAAGGTCACACACCGGTCG	3.04	2.87	3.48	2.64	0.601	3.23	1.38	2.09	0.612	1.37	1.28	2.3	0.282	0.251	4.01	4.26	1.61	4.86	2.27	3.5
TCTATTAGTTGATTAGGGCAACCGGAACAGCGGA	0.61	0.628	0.183	0.539	0.503	0.953	0.188	1.84	3.7	2.79	2.14	1.3	0.694	0.839	1.02	0.35	0.534	0.296	0.818	1.06
AGAATGAAGTTATACGTAGATCAGGGAAGAAAGT	-0.499	-0.297	-0.439	-0.59	-0.391	-0.311	0.842	-0.228	0.0525	-0.163	-0.998	-0.385	1.2	0.896	-0.353	-0.161	0.326	-0.215	0.239	-0.131
ACAGACGGGTGAGTGAAGGTAACTCAGCTGGACG	0.431	-0.164	-0.31	-0.488	-0.833	0.0344	0.424	-0.249	-0.296	-0.268	-0.0722	0.467	2.8e-05	-1.31	0.113	-0.343	-0.231	0.0341	-0.176	0.0932
CATGCTAGGTCAATGGTCAGCTAAAGCAGCTCGC	3.18	2.65	0.2	1.38	0.174	3.04	4.43	4.63	2.27	4.38	3.11	3.53	-0.274	-0.0398	1.14	0.721	-0.406	1.82	-0.113	3.87
ATCGAAAGGACGACGAGGTGAGTATACACCGTTT	0.179	-0.132	-0.204	-0.324	-0.355	-0.0942	1.08	-0.0154	0.318	0.299	-0.481	0.315	0.774	0.683	-0.198	-0.109	-0.293	0.0451	0.198	1.1
CCTACTGGGCCAAAGGTCATTGAGTCCAATGCTC	4.97	5.37	3.87	4.99	0.584	6.7	11.6	9.86	10.1	10.7	5.06	6.83	0.176	-0.111	2.47	6.16	12.7	5.99	1.14	4.71
CCTCACGGGTCACTCCAGGTTATAGCATCGGAGT	4.64	7.34	1.76	5.28	0.129	4.16	2.19	2.85	0.902	1.92	0.962	1.92	-0.553	-0.76	1.7	4.86	0.245	3.93	0.83	3.69
CCGACTAGGGCAGAAAGGTTACCATACCATCCGG	0.259	0.701	0.0905	0.925	-0.912	2.11	1.79	2.27	0.723	1.86	2.95	2.6	-0.185	-0.946	1.12	1.24	-0.00781	1.86	0.161	2.24
CCTTACGGGTCAGTCCAGGTTATAGCATCGGAGT	3.69	3.88	0.251	1.74	-0.12	2.85	1.11	1.64	0.319	0.821	1.7	2.05	-0.331	-0.72	1.36	4.25	0.276	2.69	0.405	3.31
TAGCCTAGGCCATTCAGGGGCCAGTATAGAAAGC	-0.487	-0.796	-0.549	-0.624	-0.52	-0.185	0.0353	-0.377	-0.468	-0.511	-0.752	0.1	-0.845	-0.806	-0.678	-0.717	-0.964	-0.354	-0.891	0.992
TCGATTAGGTTAGTCGGGGCATTCAGCCAACATA	0.428	0.421	-0.073	0.839	-0.164	0.801	-0.279	1.29	2.61	1.79	2.2	0.996	0.0217	-0.0761	0.302	0.39	0.0297	0.45	-0.0114	0.705
TGTCACAGTTCAAAGGTAACGTAAGTATCCACAC	4.13	3.82	0.785	2.87	0.361	4.26	4.43	4.67	1.68	3.69	0.227	2.78	1.49	1.01	0.48	3.67	0.969	4.07	-0.272	2.88
CCTAGTTGATCAAGGTCACACACGCTATAGGTAC	4.38	4.15	2.75	4.06	1.42	4.36	2.96	3.19	1.28	2.24	2.26	3.44	1.49	1.07	3.39	4.28	3.62	4.24	2.05	3.95
CCAGATAGGTGAGAAGGTAACTCAGCCTCGATTA	-0.0268	0.168	0.00136	0.105	-0.314	1.14	1.1	2.3	0.791	1.76	2.53	1.72	-0.37	-0.16	1.05	0.0792	0.177	0.307	0.419	0.76
TGTCCAAGTTCAAAGGTAACGTAAGTATCCACAC	4.56	4.49	1.09	3.06	0.689	4.29	4	4.65	2.1	4.16	-0.319	1.81	1.26	1.32	1.85	4.87	3.45	5.04	0.541	3.42
GCATATAGGTAATACAAGTTGAAAGTCCGATTGT	0.281	0.793	-0.112	0.0778	-0.33	1	1.05	0.484	-0.0817	0.166	4.35	2.61	1.06	0.954	0.423	0.787	0.733	0.761	0.554	0.148
CCTACTGGGCCCTCAGGTCATTGATATCAACGTT	0.913	0.734	0.835	1.2	-0.368	1.5	0.069	1.15	-0.276	0.433	-0.0673	1.11	-0.224	-0.58	0.88	1.43	0.581	1.64	0.179	1.4
CTCGAAAGGTCGTTTGAGGTGAGTATACGGATAA	6.16	4.77	0.74	3.96	1.09	4.99	2.46	3.47	1.38	2.14	0.353	1.91	1.09	0.474	1.54	5.25	0.584	4.16	-0.088	3.89
CCTACTGGGCCATTCAGCGGTCATTGATCATATG	-0.0404	0.756	3.78	0.208	-0.516	0.727	0.533	0.538	-0.375	0.242	4.3	3.25	0.0512	-0.76	0.303	-0.111	-0.0854	0.0105	0.0285	1.2

— the supplement of paper PMC6555819
